# HT1080 IDH1KD tx: kills HT-1080 cells with IDH1 knockdown | HT-1080 IDH1 knockdown viability, ATP luminescence, 48 h | Potency, µM (titrated, usually from 46.1 µM), for inactives: top-dose activity, negative = toxicity, most hits filed as cytotoxic | 360,000 tested, 2% active | AID 686971;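 further: 0% = DMSO wells and -100% = cell-free medium wells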
#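 Cytotoxicity counter-line: IDH1KD HT-1080, 48 h, CellTiter-Glo. Curves classed by r2, magnitude and activity.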
# KB-3-1 tox: kills parental KB-3-1 adenocarcinoma cells; 400,000 tested, 1.4% active; Potency, µM (top dose mostly 46.1 µM), hits mostly cytotoxic; AID 1347075; KB-3-1 viability, CellTiter-Glo ATP luminescence, 72 h; further: on the % scale 0 is the no-effect control and ±100 the full control effect; nearly all actives have a fitted effect of over 60% in size
#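 Viability of parental KB-3-1 cells, measured by CellTiter-Glo luminescence, followed a 72 h incubation at 37 °C with pinned compounds in phenol-red-free DMEM containing 10% FBS.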
# SW480 rerep: inducers of DNA re-replication in SW480 colon cancer cells; Potency, µM (doses to about 46.1 µM), for the others: at the highest dose re-replication activation, most hits filed as activators; SW480 DNA re-replication, Hoechst DNA content imaging, 48 h; AID 624297; 340,000 tested, 1.8% active; further: % of control where 0% means no effect; nearly all actives have a fitted effect of over 55% in size
#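 Compounds, transferred as 23 nL by pin tool, were incubated with cells for 48 hr; DNA content per nucleus was then quantified by Hoechst staining and fluorescence plate imaging.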
# HT1080-NT tox: kills 2HG-producing HT-1080-NT fibrosarcoma cells; HT-1080-NT fibrosarcoma viability, CellTiter-Glo ATP luminescence, 48 h; Potency, µM (highest dose often 46.1 µM), inactives show at the highest dose activity, negative = less viability, most hits filed as cytotoxic; 360,000 tested, 1.6% active;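 further: NT is the 2HG producing partner of a matched IDH1 knockdown line; 0% = DMSO-treated cells and -100% = media-only wells without cells; nearly all actives have a fitted effect of over 55% in size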
#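 Toxicity toward the 2HG-producing NT line was scored as %Activity, normalised to DMSO and no-cell wells, from CellTiter-Glo luminescence after 48 hours' treatment.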
# KB-V1 cytotox: KB-V1 MDR subline cytotoxicity | KB-V1 MDR cells viability, CellTiter-Glo, 72 h | Potency, µM (series often up to 46.1 µM), actives largely listed as cytotoxic | 400,000 tested, 3.4% active | AID 1347076; further: on the % scale 0 is the no-effect control and ±100 the full control effect; nearly all actives have a fitted effect of over 60% in size
#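 Drug-selected KB-V1 cells, grown in DMEM lacking phenol red with 10% FBS, receive compound titrations; after three days at 37 degrees C, surviving cell ATP is quantified by CellTiter-Glo luminescence and responses normalized and curve-fitted.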
# MCF10A rereplic: DNA re-replication induction in MCF 10a cells; 350,000 tested, 2.9% active; MCF 10A DNA re-replication, Hoechst nuclear intensity, 48 h; Potency, µM (doses to about 46.1 µM), for inactives: top-dose activity, positive = re-replication, most hits filed as activators; further: % of control where 0% means no effect; nearly all actives have a fitted effect of over 50% in size
# * marks the source's active call; other numbers are inactive results; i = inactive; ? = inconclusive; nt = not tested or not shown; [ ] = another dose, or the depositor's remark. Compounds with a hit are over-represented: about 7.9% of the library has one in this group of screens. The call rests on the fitted dose curve; in most records, active means well fitted curve in the direction sought with a large enough effect; inconclusive means small, poorly fitted or top-dose-only effect, or another doubt; inactive means no such curve, though single readings can be large; an effect the other way counts as inactive or inconclusive. Potency means the concentration at half of the fitted maximal effect.
SMILES,HT1080 IDH1KD tx,KB-3-1 tox,SW480 rerep,HT1080-NT tox,KB-V1 cytotox,MCF10A rereplic
NC(=O)c1cccc(-c2ccnc3c2CC(C(=O)NCc2cccc(Cl)c2)O3)c1 (centres undefined),9.2µM*,?,nt,?,i,nt
O=c1cc2c(n[nH]1)-c1ccccc1CC2,7.1%,1.3µM*,-12.7%,12.7%,?,-1.9%
CCC(CC)NCc1ccc2c(c1)c1ccccc1n2CC,-10.6%,i,2.3%,-19.8%,?,20.6µM*
NC(c1ccccc1)c1csc(NC(=O)Nc2ccc(OC(F)(F)F)cc2)n1 (centres undefined),18.4µM*,i,nt,?,i,nt
CC(C)C[C@H]1CNC(=O)C(=O)N1C[C@@H]1CCCN1C[C@H](Cc1ccccc1)N1C[C@H](Cc2ccccc2)N(CC2CCCCC2)C(=O)C1=O,9.3%,i,nt,11.1%,i,nt
Clc1ccc(-c2nnn3c2nc(NC2CCCCC2)c2ccccc23)cc1,nt,i,nt,nt,i,nt
O=C(NC(NC(=S)Nc1c(Cl)cccc1Cl)C(Cl)(Cl)Cl)c1cccc([N+](=O)[O-])c1 (centres undefined),?,?,?,?,?,6.51µM*
O=C(Nc1ccc(OC(F)F)cc1)c1cc(S(=O)(=O)N2CCOCC2)ccc1N1CCCC1,0.6%,i,-2.4%,-8.5%,9.2µM*,-3.3%
Cc1sc(NC(=O)c2ccccc2)c(C(c2ccc(Cl)cc2)N2CCN(CCO)CC2)c1C (centres undefined),?,20.6µM*,23.6%,?,?,?
CCCCCc1cc(=O)oc2c(C(CCN(CC)CC)c3cc(OC)c(OC)c(OC)c3)c(OC)cc(OC)c12 (centres undefined),18.4µM*,?,0.6%,?,i,-2.7%
CSc1ccccc1OCc1cc(C(=O)N(C)Cc2ccc(C)o2)no1,0.9%,i,?,-0.9%,i,10.2%
CC(C)(C(=O)O)c1ccc(C(O)CCCN2CCC(C(O)(c3ccccc3)c3ccccc3)CC2)cc1 (centres undefined),-4.9%,nt,-55.3%,13.9%,nt,-2.3%
O=C1c2ccc3c4c(ccc(c24)C(=O)N1CCCCO)C(=O)N(CCCCO)C3=O,11.6µM*,3.66µM*,?,23.1µM*,?,?
Cc1ccc(Oc2nc(CN3CCOCC3)nc3sc4c(c23)CCC(C)C4)cc1C (centres undefined),8.5%,?,5.4%,3.0%,14.6µM*,?
Cc1[nH]nc2c1C(c1ccccn1)N(c1ccc(Br)cc1)C2=O (centres undefined),-0.1%,i,-7.1%,-1.1%,18.4µM*,-3.8%
CC(C)(C)c1cc(CCC(=O)NNC(=S)NC(=O)c2ccccc2)cc(C(C)(C)C)c1O,?,?,?,14.6µM*,?,?
CC(C)CNC1CS(=O)(=O)CC1O (centres undefined),-1.7%,i,-14.1%,4.5%,i,1.9%
CCc1nc2c(OCc3ccc(Cl)cc3Cl)cccn2c1N(C=O)Cc1ccc(OC)cc1,24.2%,?,nt,12.2%,18.4µM*,nt
O=C(CSc1nc2ncc(Br)cc2[nH]1)Nc1ccccc1-c1ccccc1,?,i,26.1%,?,?,25.9µM*
Cc1cc(/C=C/c2ccnc3ccccc23)ccc1N,nt,?,nt,nt,23.1µM*,nt
COc1cc(OC)cc(-c2c(-c3cccs3)c3cc(-c4ccc(OC)c(OC)c4)ccc3n2C)c1,0.7%,i,10.4%,?,i,16.4µM*
Cc1cccc(C)c1NC(=O)CN(C)CC(=O)Nc1ccc(F)c(Cl)c1,-16.7%,i,-1.6%,-1.8%,14.6µM*,-1.0%
CCSc1nc(-c2ccc(OC)cc2)cc(-c2ccccc2)c1C#N,8.4%,i,-2.9%,0.1%,i,?
Nc1ccc(C(=O)n2c3ccccc3c3ccccc32)cc1,0.92µM*,2.31µM*,3.26µM*,?,1.84µM*,?
COc1ccc(CNC(=O)c2cc3c(=O)n(C)c4ccccc4c3n2C)c(OC)c1,nt,i,nt,nt,i,nt
SMILES,HT1080 IDH1KD tx,KB-3-1 tox,SW480 rerep,HT1080-NT tox,KB-V1 cytotox,MCF10A rereplic
COc1ccccc1N1CCN(CC(O)COc2ccc(Cl)c(C)c2)CC1 (centres undefined),nt,i,nt,nt,i,nt
Cc1ccc(C(=O)N2CCC(C(=O)c3ccc(F)cc3)CC2)cc1,-1.5%,i,-9.7%,-1.6%,?,1.1%
Cc1ccc(S(=O)(=O)N(CC(=O)N=Nc2c(O)[nH]c3ccccc23)c2cccc(C)c2)cc1,13µM*,20.6µM*,?,?,20.6µM*,?
COc1ccc(OC)c(NC(=O)CSc2nc3ccccc3cc2Cc2ccccc2)c1,15.4%[9.24 µM],i,29.6%,-5.7%,i,14.6µM*
CC1=C(c2ccc(C)c(C)c2)S(=O)(=O)N=C1N1CCC(C(=O)NCc2ccc(C)o2)CC1,nt,i,nt,nt,i,nt
CCN(C)C1CN(Cc2cn(Cc3cccc(Cl)c3)nn2)S(=O)(=O)C1 (centres undefined),9.9%,i,nt,23.6%,i,nt
COc1cccc(-n2c(C)cc(/C=C3/C(=N)N4C(=NC3=O)SN=C4S(C)(=O)=O)c2C)c1,?,i,4.7%,-11.0%,i,16.4µM*
Cc1ccc(CNC(=O)c2c[nH]c3ccc(S(=O)(=O)Nc4ccc(C(C)C)cc4)cc3c2=O)cc1,nt,i,nt,nt,i,nt
O=C1c2cccc3c2C2(O)c4c1cccc4C(=O)c1cccc(c12)C3=O,15.4%,i,nt,14.6%,?,nt
NC(=O)c1ccccc1NC(=O)c1ccc(-c2ccc(Br)cc2)o1,nt,i,nt,nt,i,nt
O=C(O)c1cc(S(=O)(=O)N(Cc2ccccc2)c2ccc(Cl)cc2)ccc1Cl,-0.6%,i,?,-17.8%,i,20.6µM*
NC(=O)c1ccc(NC(=O)COc2ccc([N+](=O)[O-])cc2Cl)cc1,-0.8%,i,-15.9%,-6.2%,i,4.3%
O=C(Nc1cccc(Cl)c1)C1CCN(c2nc3ccccc3nc2C(F)(F)F)CC1,nt,i,nt,nt,?,nt
c1coc(-c2cc(C3CCNCC3)[nH]n2)c1,-5.3%,i,?,-2.7%,i,-0.1%
CCOC(=O)[C@]12CCCC=C1N(Cc1ccco1)C(=O)[C@H](CC(=O)N1CCC(c3ccccc3)CC1)C2,-28.0%,i,nt,-28.1%,i,nt
COc1cc(/C=C/C(O)=C/C(=O)/C=C/c2ccc(O)cc2)ccc1O,?,?,?,?,i,18.4µM*
O=C(NCCOc1cccc(Cl)c1Cl)c1cc(-n2cnnc2)ccc1Cl,-20.8%,i,-6.6%,-26.5%,i,20.0%
COCCN(Cc1ccc(C)c(Br)c1)S(=O)(=O)c1ccc2[nH]c(=O)ccc2c1,nt,i,nt,nt,?,nt

# Bioassay records (PubChem BioAssay)
